High-throughput results from PubChem BioAssay.
Rows were chosen to be rich in hits. Some 5.7% of all compounds tested hit in one or more screens of this group.
DRD3 antagonist: D3 dopamine receptor (human) antagonism; P35462; D3R cells, DiscoveRx beta-arrestin luminescence, antagonist mode; active compounds read low; max response, negative = inhibition, %; 360,000 compounds, 2.5% hits; in the data active means max response below about -50%; inconclusive means no clear call, values can overlap the other calls; further: on the % scale 0 is the no-effect control and ±100 the full control effect
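Cells plated overnight at 1500 cells/well, then exposed to library compounds with dopamine controls for 90 minutes at 37 degrees C. DiscoveRx reagent added for 30–60 minutes at room temperature; luminescence read, quantitative HTS format.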
GLP1R ag: agonists of human GLP-1 receptor; P43220; HEK293 GLP-1R CRE-luciferase, luminescence, 4-6 h; cells express a hypersensitive GLP-1R form; Potency, µM (highest dose often 45.6 µM), inactives show at the highest dose activation, actives largely listed as activators; 380,000 compounds, 0.007% hits; further: potency means the concentration at half of the fitted maximal effect; % of control where 0% means no effect
GLP1R cytotox: cytotoxic in the GLP-1 receptor inverse agonist counter-screen | HEK293 cAMP-luciferase reporter cells, luminescence, 24 h | Potency, µM (titrated, usually from 38.3 µM), for inactives: at the top dose activity change, negative = inhibition, usual class: inhibitors | 410,000 compounds, 0.13% hits | AID 624418;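 further: loss of luciferase light is scored as toxicity; potency means the concentration at half of the fitted maximal effect; on the % scale 0 is the no-effect control and ±100 the full control effect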
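MLSMR compounds, 24 hr on cells at 37 deg C/5% CO2; luminescence after luciferase reagent (12 min RT). Inhibition counted as the undesired cytotoxic outcome.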
DRD3 agonist: D3 dopamine receptor (human) agonism; P35462; D3R DiscoveRx beta-arrestin cells, luminescence, 90 min; max activation, %; 410,000 compounds, 0.58% hits; AID 652048; in the data active means max activation above about 30%; further: 0% is about no effect
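Agonist-mode cell screen: cells plated at 1500/well and incubated overnight at 37 °C, then exposed to library compounds for 90 min at 37 °C. Detection reagent was added for 30–60 min at room temperature, and luminescence was read.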
ClpP mod: qHTS Assay for Activators of ClpP; ATP-dependent Clp protease proteolytic subunit (Bacillus subtilis (strain 168)), P80244; purified B. subtilis ClpP, FRET peptide cleavage, 20 min; Potency, µM (series often up to 57.5 µM), for inactives: at the top dose activity change, negative = active; 340,000 compounds, 1.9% hits; AID 651965, 2013; active means well fitted falling curve with a large enough effect; inconclusive means small, poorly fitted or top-dose-only effect; inactive means no such curve, though single readings can be large or run the other way; further: potency means the concentration at half of the fitted maximal effect; the source files actives as falling curves though it sought activators and does not explain the sign; nearly all actives have a fitted effect of over 65% in size
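Purified B. subtilis ClpP, 10 microg/mL final in Tris/HCl pH8 with KCl, BSA, glycerol and Tween-20, cleaved an Abz/nitrotyrosine-quenched decapeptide. Fluorescence (ex 320, em 430) was read at 0 and 20 min at room temperature. Delta was normalized to 5.8 microM ADEP and DMSO/no-enzyme controls.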
GLP1R inv ag: inverse agonists of human GLP-1 receptor. P43220. Potency, µM (top dose mostly 38.3 µM), without a hit: top-dose activity change, negative = inhibition, usual class: inhibitors. HEK293 GLP-1R CRE-luciferase, luminescence, 24 h; GLP-1R form is constitutively active. 410,000 compounds, 1.6% hits; further: potency means the concentration at half of the fitted maximal effect; on the % scale 0 is the no-effect control and ±100 the full control effect; nearly all actives have a fitted effect of over 55% in size
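Cells are plated, allowed 12 hours at 37 deg C, then treated with compounds for 24 hr before luciferase detection reagent is added and luminescence is read after 12 min at room temperature. The HEK293 line carries constitutively active GLP-1R with a cAMP-responsive reporter.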
Starred values were filed as active, the others as inactive; ? = inconclusive; nt = no result shown. Unless noted, the call rests on the fitted dose curve; in most records, active means well fitted curve in the direction sought with a large enough effect; inconclusive means small, poorly fitted or top-dose-only effect, or another doubt; inactive means no such curve, though single readings can be large; an effect the other way counts as inactive or inconclusive.

SMILES | DRD3 antagonist | GLP1R ag | GLP1R cytotox | DRD3 agonist | ClpP mod | GLP1R inv ag
Cc1ccsc1/C=N/n1cnc2sc(C)c(C)c2c1=O | 32 | 15% | 9% | 3 | 32µM* | 4%
CCOc1ccc(CNC(=O)CN2N=C(c3ccccc3)CCC2=O)cc1OC | nt | nt | 2% | 50* | -2% | 10%
O=C(CSc1nc2ccccc2nc1Cc1ccccc1F)Nc1cccc(C(F)(F)F)c1 | nt | nt | 9% | 10 | -2% | 7%
Cc1cc(C)cc(NS(=O)(=O)c2ccc(NC(=S)NC(=O)c3cccs3)cc2)c1 | -84* | -7% | ? | -18 | 1% | 0%
CCN1C(=NCCc2ccccn2)N[C@@H](c2cccc(C(F)(F)F)c2)C(C(=O)OC)=C1C | -53* | 4% | 5% | -37 | -1% | -26%
CCCc1cc(N2CCCC(C(=O)Nc3cc(Cl)ccc3OC)C2)n2ncnc2n1 (configuration not stated) | 20 | -4% | -2% | -1 | 0% | 1%
CC(=O)c1cccc(NC(=O)C2CCN(c3nnc(-n4cccc4)s3)CC2)c1 | nt | 5% | 2% | 0 | -2% | -5%
CCc1ccc(OCc2ccc(C(=O)NCc3ccccn3)o2)cc1 | -70* | 28% | 18% | -5 | -3% | -29%
CSCCNC(=O)C1(C)CCN1C(=O)C/C=C/c1ccccc1 (configuration not stated) | 17 | -4% | 2% | 3 | -3% | 6%
O=C(c1ccccc1)N1N=C(c2cccs2)CC1c1ccccc1O (configuration not stated) | 0 | -2% | 0% | 8 | -10% | 8.9µM*
O=C1CC(SC(=Nc2ccccc2)Nc2ccccc2)C(=O)N1c1cccc(Cl)c1 (configuration not stated) | -2 | -1% | ? | -2 | -1% | 5µM*
Cc1ccc(N(C)C(=O)c2cc(S(=O)(=O)N3CCOCC3)cn2C)cc1 | nt | nt | -3% | -6 | -2% | 8%
O=C(Nc1ccc(C(=O)N2CCC(O)(c3ccc(Cl)c(C(F)(F)F)c3)CC2)cc1)c1ccc(Br)o1 | 18 | -3% | -1% | 11 | -1% | 10µM*
COC[C@@H](c1ccc(C(F)(F)F)cc1)N1CCN(C2(C)CCN(C(=O)c3c(C)ncnc3C)CC2)C[C@@H]1C | nt | -4% | nt | nt | nt | nt
CCc1cccc(OCCCCNCCCOC)c1 | -79* | 3% | -5% | -39 | -1% | ?
CC(C)COc1ccc(-c2nnc(-c3ccco3)o2)cc1 | 22 | 7% | 1% | 2 | 16µM* | -13%
Nc1ccc(-c2nc3ccccc3s2)cn1 | -5 | 9% | 5% | 3 | nt | 21%
C=CCn1cc(-c2ccccc2)cc(C#N)c1=O | -3 | 13% | -8% | -1 | ? | 21%
CCN1CCCC1Cn1cnc2c([nH]c3cccc(Cl)c32)c1=O (configuration not stated) | -4 | -1% | ? | -11 | 32µM* | ?
CC1(C)CC(C(CCN(Cc2ccccc2)C(=O)c2ccco2)c2ccc(F)cc2)CCO1 (configuration not stated) | 35 | -29% | ? | 48* | -1% | 7.9µM*
O=C(Nc1cccc(Cl)c1)NC1CCN(C2CCCCC2)C1 (configuration not stated) | -103* | 10% | -17% | -18 | nt | ?
CN(C)c1cc(N/N=C/c2ccc(Cl)cc2)nc(N(C)C)n1 | 0 | -1% | ? | -1 | -9% | 2.5µM*
Fc1ccc(Oc2nc(-c3ccccc3)nnc2C(F)(F)F)cc1 | -24 | -17% | -10% | -1 | -9% | 19%
Cc1ccc(Sc2c(C(=O)NCc3ccccc3C)[nH]c3ccccc23)cc1 | nt | nt | 3% | 1 | -5% | 8%
Cc1ccc2c(Sc3ccc(Cl)cc3)c(C(=O)N3CCCCC3)[nH]c2c1 | nt | nt | -5% | 8 | 1% | ?
SMILES | DRD3 antagonist | GLP1R ag | GLP1R cytotox | DRD3 agonist | ClpP mod | GLP1R inv ag
CN1CCN(CC(=O)Nc2ccccc2C(F)(F)F)CC1 | 12 | 1% | -2% | 1 | 2% | 4%
COc1ccc(-c2nc(C#N)c(NCc3ccccc3Cl)o2)cc1 | 2 | -1% | -6% | 1 | 35µM* | 1%
O=c1[nH]cnc2sc3c(c12)CN(Cc1ccccc1)CC3 | 10 | 0% | 6% | 60* | -2% | -6%
COC(=O)c1c(SC)nc2ccccc2c1OCc1ccc(C)cc1C | nt | nt | 4% | 16 | -5% | ?
COc1ccccc1N1CCN(S(=O)(=O)c2ccc3c(c2)NC(=O)C(C)S3)CC1 (configuration not stated) | 13 | 5% | -5% | 4 | 1% | 10µM*
CNC(=S)N1CCN(c2nc(-c3cccc(OC)c3)cs2)CC1 | 4 | 0% | -5% | 2 | -7% | -22%
Cc1c(NC(=O)Nc2cccc(C(F)(F)F)c2)sc2nc3n(c(=O)c12)CCC(C)CC3 (configuration not stated) | nt | nt | -14% | -3 | -1% | -10%
Clc1ccc(-c2cn3cccnc3n2)cc1 | -1 | 3% | -15% | -7 | 92% | 18%
CCOC(=O)C1CCN(C(=O)c2cnn(-c3ccc(F)cc3)c2-n2cccc2)CC1 | nt | 4% | 2% | -1 | -4% | 10%
Cc1cccc(NC(=O)CSc2nc3ccccc3nc2N2CCC(C)CC2)c1 | nt | nt | -11% | 1 | -1% | ?
COc1ccc(/C=N/NC(=O)c2cccc([N+](=O)[O-])c2)cc1OS(=O)(=O)c1ccc(C)cc1 | ? | 4% | ? | -1 | 2% | ?
O=C(N/N=C/c1cc2c(cc1Br)OCO2)c1ccccn1 | -5 | 1% | 2% | -18 | -2% | -1%
CCOC(=O)c1c(S(=O)(=O)N2CCN(c3cc(Cl)ccc3C)CC2)c(C)n(C)c1C | nt | nt | -9% | -18 | 0% | ?
Cc1nc(N2CCC(C)CC2)c2nnn(Cc3ccccc3)c2n1 | 27 | 21% | 3% | -6 | -3% | 10µM*
c1ccc(-n2cnnn2)cc1 | nt | -3% | nt | -16 | nt | nt
CCCOc1ccc(C(=O)N2CCN(Cc3ccc4c(c3)OCO4)CC2)cc1 | -11 | 1% | -2% | -13 | 0% | 7.9µM*
Cc1ccc(C2CC(c3cccs3)=NN2C(=O)CSC2=NCCS2)cc1 (configuration not stated) | -22 | -2% | -5% | -6 | 4% | 4.5µM*
O=C(NCCc1ccccc1)c1ccc(-c2ccc(F)c(F)c2)c2ccoc12 | 0 | 4% | 1% | -6 | 35µM* | -3%
CN1C(=O)c2ccc(C(=O)NCc3ccccn3)cc2C1=O | -3 | -2% | 1% | -4 | -1% | 4%
